Experimental data taken from the supplement of paper PMC11417369.
The full ranking holds about 25,000 sequences; the median of “ln(normalized median fluorescence intensity)” is about 9.7, and the highest 2% start at about 11. This excerpt belongs to a sample that is enriched for the highest values.

The sequences below were run on PfAP2-HC AP2 domain (GST-tagged) (assay: gcPBM binding intensity (ln(normalized median fluorescence intensity)); higher = stronger DNA binding).
Procedure, shortened: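 Binding intensity values are the highest Masliner-normalised natural-log median intensity among replicate spots of either probe orientation. The binding step lasted 1 h in 1× PBS with 1% milk, 0.2 mg/ml BSA, 0.5% salmon testes DNA and 0.03% Triton X-100, using GST-tagged P. falciparum DNA-binding domains expressed in E. coli on an Agilent 4 × 180k array of primer-extended double-stranded 36-bp intergenic genomic probes plus negative controls. Alexa488 anti-GST antibody and a 488 nm scan detected bound protein.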

| Sequence | gcPBM binding intensity (ln) |
| --- | --- |
| AAAAAAAAAAAACATACACACAAATAAATACATACA [CACACA_site6073] | 10.1 |
| ATTTTTTTTTTTTTTTTTTTTTTTTGGAGAAAGAGA [CACACA_negctrl_site1119] | 8.98 |
| GAATACACCACGCACACACACTTGAGAAAAAATAAA [CACACA_site7747] | 10.3 |
| AAAAAAAAAAAAAAGACACACATATATATATATATA [CACACA_site633] | 9.63 |
| AAAGAAAGAAAGAATACACACACACCGATATATATA [CACACA_site9246] | 10.3 |
| AAAATATAATATAATGCACACATAAAAAAAAAAAAA [CACACA_site7989] | 9.84 |
| CGGTATTTTTTAATTTGTACGCATATACAATAATTA [XGTACX_site8603] | 9.54 |
| ATTTTTATTAGTTATTGTACTTATTATTTATTAATT [XGTACX_site2568] | 9.78 |
| AGAAAAGAGAAATGGGCACACACACCCATATTATAT [CACACA_site8433] | 10.1 |
| CAATATAAAAAACACACGCACACAAAAAAAAAAAAA [CACACA_site3521] | 10.3 |
| GAATATTAAACAAACACACACACATATATTTATATA [CACACA_site7563] | 11.1 |
| AAAAATTTTTTTTCATTTGTTTTTATTCCGTAAAAA [CACACA_negctrl_site1217] | 9.17 |
| TGTACAAATATGTTGAAAATAAAATTTCAATATATT [XGTACX_negctrl_site13] | 9.32 |
| TATAAAAATAGGATTTGTACATATAAAAAAGGAAAA [XGTACX_site8678] | 9.73 |
| AATAAATATATGTACACACACAAATATATACATATC [CACACA_site1903] | 10.2 |
| AAAAAAATAAGACACACACACAAAAAAATAAAAATA [CACACA_site6357] | 10.6 |
| CACAAACAAAGACACACACACACACGCACAAAAATG [CACACA_site7193] | 10.7 |
| AATAAGCTCACGTGTCGTACATTTTTTAAAACAACC [XGTACX_site4707] | 9.78 |
| AGAAAAAAACAACATGCACACGCACCCACAAAAAAA [CACACA_site7908] | 10.4 |
| AGAGAGAAAGCTATAACATGCAACAATTTTTAGAAA [TGCATGCA_site95] | 9.63 |
| GGTATATTAAAATAGGTGCATAAAACTAAGAGAAAA [GTGCAC_site9781] | 9.73 |
| AAAAAAAAAAAATTCACACACATATAAAAAATTAAG [CACACA_site728] | 10 |
| TTCATATATTTTAAAGCATGCATTCATCTTATAGTT [TGCATGCA_site800] | 9.71 |

| Sequence | gcPBM binding intensity (ln) |
| --- | --- |
| TATAATAAATCAAATGCACACACACTAATAAAAAAA [CACACA_site7937] | 11.3 |
| CAGTTTAATTTACATAGTACATAATATTTTAATTTT [XGTACX_site1793] | 9.65 |
| TTTCAATAATAAAAAACACACACAAAAAAAAATAAT [CACACA_site8905] | 11 |
| AAAAAATTTATAAAAGCACACAAAATAAAAAAAAAT [CACACA_site8420] | 9.78 |
| AATAAACATAAATAAAAATTATAAAATATATATATG [CACACA_negctrl_site1709] | 9.75 |
| AAAGGATGTAATATAAACATATATATGTATATATAT [TGCATGCA_negctrl_site347] | 9.79 |
| AATGTACACGCACCCACACACAAACAAATATAAATA [CACACA_site7319] | 11.6 |
| ATAATTAACAAATACACACACACACGCCCACAAAAA [CACACA_site6389] | 11.6 |
| TAAAGTATTACAACCACACACACACCGATATATTAT [CACACA_site9382] | 10.8 |
| ATAAGAAAAGGACACACACACAAAAAAAAAAAAAAA [CACACA_site7351] | 11.1 |
| AGAATAAAAAGGAACACACACACACCCATATATATA [CACACA_site3590] | 10.7 |
| GTGGTTATATATTAAGTGCATATTATAATTTTAAAC | 9.52 |
| TATAAATTAATGACATGTACATAAAAGTATAGATGT [XGTACX_site6534] | 9.95 |
| TACACCCATAGACACACACACACGCATAAAAAAAAA [CACACA_site8428] | 11.1 |
| AATATAATGCAATATACACACATATATTTCTCTTTT [CACACA_site7276] | 9.94 |
| TATATATATATATATACACACACACCCATATATATA [CACACA_site8812] | 10.3 |
| AAATAAAACAGACACACACACACATACACAAAAAAA [CACACA_site7753] | 10.9 |
| CATTTGCACCCGCACACACACATAAAAAGAAAAATA [CACACA_site4350] | 11.1 |
| TTTATTTTTATGGTCACACATATTTTTAAAACTATA [CACACA_site4372] | 9.77 |
| TAAATAAATATATATTCACACACAAACATATATATA [CACACA_site9332] | 10.5 |
| GATAAATTAAGACACACACACATATATTTATTTATA [CACACA_site7789] | 11.2 |
| CACAGACACCCATACACACACATACCCATATATATA [CACACA_site5023] | 10.3 |
| TATAAATAAAAACACACACACATATATATATATATA [CACACA_site2319] | 10.4 |

| Sequence | gcPBM binding intensity (ln) |
| --- | --- |
| AAAAATCAATTAGAAGAACACACGTAAATTTTTTTT [CACACA_site2396] | 9.76 |
| TATTCCCCCAAACACACACACACACCCACATACCAC [CACACA_site2304] | 10.7 |
| CGTAGCCGCACTAACACACACAAATATACGCAATCA [CACACA_site2898] | 10.1 |
| TTGGATTTTCCATAATGTACACATAAAAGTGTTACA [XGTACX_site4544] | 9.4 |
| AAGATAATTACGCACACACACACACGCCCACAACTA [CACACA_site7255] | 11.4 |
| TCAAGTTTATATTAACTATTTATGAAAAAAAAAAGA [CACACA_negctrl_site902] | 9.38 |
| TTTAAATACAGACATACACACATACACCCACATATA [CACACA_site8078] | 10.2 |
| GAATAATATGGACATACACACATATACATACAGATA [CACACA_site5200] | 10.5 |
| CATATAAAAGGACACACACACACATATATATATATA [CACACA_site4674] | 11.6 |
| AACACGCGCAGACACACACACACACGCACATATATA [CACACA_site7104] | 10.9 |
| CACGCGCCCGGACACACACACACACCCATATATATA [CACACA_site5251] | 11.3 |
| TTTTTATGTTATCAAATAAATATAAATATAATTCAT [CACACA_negctrl_site1522] | 9.32 |
| AGATAGCTATTAAAAAGTACAAAAAAATATATATAT [XGTACX_site6289] | 9.71 |
| AAAAAAAAAACAAATACACACGCACCCAAAAAAAAA [CACACA_site8166] | 10.2 |
| AATTTGTTGAAACACACACACACATACATATATATA [CACACA_site2287] | 11.3 |
| TAAAATATATAAAACTGTACATTTTAAAGGCACAAC [XGTACX_site8342] | 9.98 |
| TACAGACATAGACACACACACACGCATAAAAAAAAA [CACACA_site6820] | 11.4 |
| GAAAAGTATAAAAAACGTACAAGTTTTATTTTCACA [XGTACX_site4604] | 9.58 |
| CACTAAAAGAAACACACACACACACCCATATATATA [CACACA_site4151] | 11 |
| CGTGGGAGCGGACACACACACACACCCATATATATA [CACACA_site4340] | 10.4 |
| TTAATACCCAGACACACACACACAAAATAAAATACA [CACACA_site7968] | 11 |
| TACATGTATAAATAAGCACACATGTGGATATGTACA [CACACA_site93] | 10 |
| CTCCTTTCAAAAAAATGTACATGTTTACATTTCAAG [XGTACX_site7342] | 9.55 |

| Sequence | gcPBM binding intensity (ln) |
| --- | --- |
| ATATAAAATAGACACGCACACAAAAAAAAAAAAAAA [CACACA_site3522] | 10.4 |
| AAATAAATAAAAAACACACACAAATAAATAAATATA [CACACA_site2249] | 10.7 |
| ATATTTACCATTGTATGTACATATATAAAATATATC [XGTACX_site3237] | 9.69 |
| ATATATATATATGTCTGTACATAAAAAATAATAAAT [XGTACX_site3122] | 9.68 |
| ATTAAATAAAAAAACACACACATATATACCTATATA [CACACA_site5837] | 11 |
| AAAATACATAGACACACACACACACGGATATAAATA [CACACA_site7643] | 11.2 |
| GTAGAGCATAATAAAACACACACATACATACATATA [CACACA_site8217] | 10.4 |
| AAGAAAATAAAAAATAAGCATAATATGATATGATAT [TGCATGCA_negctrl_site196] | 10.1 |
| CATACATACAGACACACACACATATAAATACATACA [CACACA_site6533] | 10.3 |
| ATTATATATATTTATGCACACAAAATATATTATATA [CACACA_site9244] | 9.64 |
| TATAAAGACACGTACACACACTAAGTATATCCAATA [CACACA_site6855] | 10.5 |
| TATACACATATATAAACACACAAAAAAAAAAAAAAA [CACACA_site7041] | 9.57 |
| AAAAAAAAAAAAAACACACATACACGCCCACCCATA [CACACA_site3391] | 10.4 |
| CAATATTTTCATAGATGTACTTTGGACTTATTATAT [XGTACX_site4849] | 9.6 |
| TATAAAATACTGTATCGATGGGGGAGGGCGCAGGGG [TGCATGCA_negctrl_site250] | 10.9 |
| TATATATATAAATACACACACACACCGATATATATA [CACACA_site5408] | 10.5 |
| AAAAAAAAAAAAAACACACACACAATAGTATATAAA [CACACA_site957] | 10.3 |
| ACATATACAAAACACACACACAACGTTTTAATAAAT [CACACA_site1979] | 10.7 |
| GGTTCATAATATGGTTGTACATAAATATATATATAT [XGTACX_site7583] | 9.86 |
| AATACAATTTATAACACACACACAAGAATACCTATA [CACACA_site6705] | 11.1 |
